Compounds with a hit are over-represented: about 19% of the library has one in this group of screens.
TDP1 cell CPT: growth inhibition of DT40 Tdp1-/-;hTDP1 cells with camptothecin (screen for TDP1 inhibitors) | chicken DT40 Tdp1-/-;hTDP1 cells + 20 nM CPT, ATP luminescence, 48 h | AID 686979 | 12% of 420,000 active | Potency, µM (doses to about 46.2 µM), for inactives: at the highest dose activity change, negative = growth inhibition, usual class: inhibitors; note: potency is the fitted concentration of half-maximal effect; % is set by controls: 0 for no effect and ±100 for the full control effect; nearly all actives have a fitted effect of over 55% in size
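Chicken DT40 Tdp1-/- cells complemented with human TDP1, 400 cells/well, exposed to compounds plus 20 nM camptothecin for at least 48 h at 37 C; viability read as ATP content by CellTiter-Glo luminescence.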
TDP1 cell noCPT: qHTS for Inhibitors of human tyrosyl-DNA phosphodiesterase 1 (TDP1): qHTS in cells in absence of CPT; DT40 Tdp1-/- hTDP1 cells, no CPT, ATP luminescence, 48 h; Potency, µM (highest dose often 46.2 µM), for inactives: top-dose activity change, negative = growth inhibition, hits mostly inhibitors; 15% of 420,000 active; AID 686978, 2013; note: potency is the fitted concentration of half-maximal effect; % is set by controls: 0 for no effect and ±100 for the full control effect; nearly all actives have a fitted effect of over 55% in size
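Seeded 400 DT40-hTDP1 cells/well (vehicle DMSO, no 20 nM CPT); pinned compounds; ≥48 hr at 37 °C; CellTiter-Glo luminescence as viability measure.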
MCF10A rereplic: DNA re-replication induction in MCF 10a cells; MCF 10A DNA re-replication, Hoechst nuclear intensity, 48 h; Potency, µM (series often up to 46.1 µM), for inactives: at the highest dose activity, positive = re-replication, usual class: activators; AID 624296; 2.9% of 350,000 active; note: potency is the fitted concentration of half-maximal effect; % of control where 0% means no effect; nearly all actives have a fitted effect of over 50% in size
SW480 rerep: inducers of DNA re-replication in SW480 colon cancer cells; SW480 DNA re-replication, Hoechst DNA content imaging, 48 h; Potency, µM (highest dose often 46.1 µM), for the others: at the highest dose re-replication activation, usual class: activators; 1.8% of 340,000 active; AID 624297; note: potency is the fitted concentration of half-maximal effect; % of control where 0% means no effect; nearly all actives have a fitted effect of over 55% in size
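Quantitative HTS format with DMSO vehicle controls; 48 hr drug incubation at 37 C, then 40 min Hoechst staining and scanning imager measurement at 405 nm excitation.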
Chronic BCR inh: blocks chronic active B-cell receptor signaling; Potency, µM (highest dose often 46.1 µM), for inactives: top-dose activity change, negative = inhibition, most hits filed as inhibitors; ABC-DLBCL IkBa-CBG/CBR reporter, luminescence ratio, 4 h; 0.05% of 340,000 active; AID 493014; active = well fitted inhibition curve with a large enough effect in the signal ratio, with a control signal flat, not every such curve was filed as active; inconclusive = small, poorly fitted or top-dose-only effect, or effect the other way, or a change in a side signal; the % refers to the signal ratio;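 note: potency is the fitted concentration of half-maximal effect; plate controls were basal doxycycline-induced cells for no effect and cells given 10 µM MG132 for full effect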
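TMD8 ABC-DLBCL cells carrying doxycycline-inducible green luciferase fused to IkappaBalpha plus unfused red luciferase were exposed to compounds (up to 46 uM) for 4 hrs at 37C. Activity came from the overlap-corrected green/red luminescence ratio.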
IL1B secr inh: inflammasome signaling inhibition, IL-1 beta readout; activity change, % at 57.5 µM; 4.7% of 360,000 active; AID 743279; THP-1 LPS/ATP IL-1B secretion, AlphaLISA, 16 h; active compounds read low; in the data active = activity change below about -50%; inconclusive = mostly about -30% to -49%; note: % is set by controls: 0 for no effect and ±100 for the full control effect
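THP-1 cells pretreated 1 hr with compounds (up to 57.5 uM final), then stimulated with LPS (250 ng/mL final) plus ATP (1.25 mM final); secreted IL-1B measured by AlphaLISA after 16 hr, decreased signal indicating inhibition.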
* hit, by the source's call; ? = inconclusive; / = no result given; [ ] = dose if it differs, or a comment. Unless noted, calls come from the whole dose curve; as a rule, active = well fitted curve in the direction sought with a large enough effect; inconclusive = small, poorly fitted or top-dose-only effect, or another doubt; inactive = no such curve, though single readings can be large; an effect the other way counts as inactive or inconclusive.

SMILES	TDP1 cell CPT	TDP1 cell noCPT	MCF10A rereplic	SW480 rerep	Chronic BCR inh	IL1B secr inh
CCNc1ncc2nc(-c3cc(F)cc(F)c3)c(=O)n(CCOC)c2n1	-15%	-5%	/	/	/	/
COc1ccccc1NC(=S)NCc1ccc(S(N)(=O)=O)cc1	-8%	-21%	-8%	4%	-3%	-6
CC(CNc1nc2ccccc2n2cnnc12)c1ccccc1 (centres undefined)	?	?	?	-22%	3%	19
COc1cc(C(=O)NCCCc2ccccc2)cc(OC)c1OC	12%	-39%	-3%	-3%	?	26
C/C(=N\NC(=O)COc1cccc(C)c1)c1ccc2ccccc2c1O	?	?	13µM*	23µM*	-8%	72
CCOC(=O)N1CCN(C(=O)c2ccc3c(c2)N=C(CC)c2cc(C)ccc2S3)CC1	16µM*	10µM*	0%	-16%	-1%	-4
Cn1cc(O)nc1NC(=O)Nc1cccc(Cl)c1	/	/	1%	-6%	/	/
CCN(C(=O)CSc1ncccn1)c1c(N)n(Cc2ccccc2)c(=O)[nH]c1=O	-2%	8%	14%	-8%	0%	0
Cc1ccnc(NC(=O)c2ccccc2NC(=O)c2ccc(Cl)cc2Cl)c1	3.7µM*	1.8µM*	6.5µM*	4.6µM*	-3%	63
CC(=O)Nc1cccc(OCCCOc2ccc([N+](=O)[O-])cc2)c1	13µM*	3.7µM*	10%	-12%	?	0
COc1ccccc1-n1nc(-c2ccccc2)c2cnc3c(F)cc(F)cc3c21	-9%	-22%	/	/	/	/
O=C(CSc1nc2ccccc2n1CCc1ccccc1)c1ccc(O)c(O)c1	12µM*	16µM*	?	?	1%	21
O=c1c2cnn(-c3ccc(Cl)cc3)c2ncn1Cc1ccc(Cl)cc1Cl	0%	?	/	/	/	/
O=C(Cn1nc(N2CCN(c3ccccc3)CC2)ccc1=O)NCc1ccccc1F	-26%	?	/	/	/	/
Cc1ccc(CNC(=O)Cc2c(C)c3c(cc(C)c4c(C)coc43)oc2=O)cc1	0%	-7%	/	/	/	/
COc1cc(CNC23CC4CC(CC(C4)C2)C3)ccc1OCc1ccccc1	29µM*	21µM*	0%	3%	-2%	-17
Cc1cc(C(=O)Nc2cccc(C)c2C)c2ccccc2n1	1%	?	-2%	-10%	2%	-10
COC(=O)Oc1nsnc1N1CCOCC1	23µM*	?	-2%	5%	-1%	?
COc1cc(CNCCSc2nnnn2C)ccc1OCc1ccc(F)cc1	18µM*	21µM*	/	/	/	/
CSc1ccc(CN2CCC2(C)C(=O)Nc2ccc3c(c2)OCO3)cc1 (centres undefined)	29µM*	?	/	/	/	9
Cc1ccc(-c2nc(NCc3ccco3)c3ccccc3n2)cc1	?	?	?	-42%	4%	5
COc1cc2oc(=O)cc(-c3ccc(-c4ccc(C(F)(F)F)cc4)cc3)c2c(OC)c1OC	?	?	?	-15%	8%	31
COc1ccc(C2=CC(=O)OC3(CCCCC3)O2)cc1	-19%	?	431%[0.0737 µM]	-1%	?	18
COc1cccc(CC(=O)Nc2ccc3nc(C)sc3c2)c1	?	13µM*	-9%	9.2µM*	-2%	33
Cc1ccc(F)cc1C(=O)N1CCCCC1c1cc(C(=O)Nc2cccc(C#N)c2)no1 (centres undefined)	29µM*	21µM*	/	/	/	2
SMILES	TDP1 cell CPT	TDP1 cell noCPT	MCF10A rereplic	SW480 rerep	Chronic BCR inh	IL1B secr inh
Cc1ccccc1NC(=O)Nc1nnc(N(C)Cc2ccccc2)s1	?	16µM*	/	/	/	/
Nc1ccc2c(c1)Cc1cc(N)c(Cl)cc1-2	3%	-6%	14%	-5%	/	-5
c1ccc2c(c1)OCC(CN1CCCCC1)O2 (centres undefined)	8%	-5%	3%	-1%	/	/
COc1ccc(-n2c(N)c(C(=O)NCc3ccco3)c3nc4ccccc4nc32)cc1	?	?	4%	-4%	?	?
CCOc1ccc2nc(NCCCNC(=O)c3cc(OC)c(OC)c(OC)c3)c(C#N)cc2c1	13µM*	16µM*	?	10µM*	?	-6
CCN1CCN(c2nc3c(S(=O)(=O)c4ccc(Br)cc4)nnn3c3ccsc23)CC1	-23%	?	/	/	/	/
Cc1ccc(SCc2ccc(C(=O)Nc3cc([N+](=O)[O-])ccc3C)cc2)cc1	-11%	-10%	-7%	?	?	-12
Clc1nccnc1N/N=C/c1ccc(Br)cc1	?	-25%	2%	-14%	-13%	0
COc1cc(CN2CCOc3ccc(CN4CCC(Oc5cccnc5)CC4)cc3C2)ccc1F	?	21µM*	/	/	/	/
COc1ccc(NC(=O)COc2ccc(/C=N/NC(=O)c3cccnc3)cc2OC)cc1	18µM*	23µM*	0%	-2%	?	-7
O=C(CSc1nnc(SCc2ccc(Cl)cc2)s1)N/N=C/c1ccc(Cl)cc1Cl	-14%	-40%	?	22%	1%	-5
CCN1CCN(c2nc3c(C)cccn3c(=O)c2/C=C(\C#N)C(=O)NCCCOC)CC1	-4%	6%	18µM*	21µM*	1%	-18
Cn1c2c(c(=O)c3ccccc31)C[C@@H](O)C(C)(C)O2	-15%[9.04 µM]	-10%[9.04 µM]	/	/	/	/
C=C(C)c1nc(Oc2ccccc2)nc(Oc2ccccc2)n1	7.3µM*	6.5µM*	4.1µM*	?	/	-100*
CCOc1cc(-c2nc3ccccc3s2)ccc1O	9%	-20%	?	1.8µM*	10%	?
COc1ccc(NC(=S)NNC(=O)c2nnn(-c3ccccc3)c2C)cc1	-28%	?	-66%	4.1µM*	-1%	-16
O=C(c1ccco1)N1CCC2(CC1)CCN(C(c1ccccc1)c1ccccc1)CC2	?	21µM*	/	/	/	/
O=C1COc2ccc(S(=O)(=O)CCC(=O)N3CCN(c4cccc(Cl)c4)CC3)cc2N1	10µM*	18µM*	16%	39%	-7%	41
CCOc1ccc(C(=S)N2CCN(C)CC2)cc1	6%	0%	-2%	-14%	0%	0
